Source: PubChem BioAssay AID1159580 (chemical genetic matrix, 2015)
About 2,000 (36%) of roughly 5,500 compounds were called active. Another 18% or so got no clear call; they are omitted. No stated cut-off is given here; in the data, active means normalized growth mostly below about 0.91 (no sharp cut-off); inconclusive means no clear call, values can overlap the other calls; inactive means mostly above about 0.92. The list shows a part of the results.

Assay: chemical genetic growth profiling, strain panel (AID 1159580);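 further: tested at 20 µM; growth read once vehicle control cultures reached saturation at 30 °C; 1 = growth at the plate median or of vehicle wells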
Settings: growth OD

Measured: normalized growth

C=C1c2cccc(O)c2C(O)=C2C(=O)[C@]3(O)C(O)=C(C(N)=O)C(=O)[C@@H](N(C)C)[C@@H]3[C@@H](O)[C@H]12
inactive: S. cerevisiae deletion strains, locus YJR075W, strain HOC1, stronger effect = lower value 0.992 | S. cerevisiae deletion strains, locus YKL009W, strain mrt4, stronger effect = lower value 1.03 | S. cerevisiae deletion strains, locus YKL068W, stronger effect = lower value 0.989 | S. cerevisiae deletion strains, locus YKL085W, strain MDH1 (second series), stronger effect = lower value 0.978 | S. cerevisiae deletion strains, locus YKL085W, strain MDH1, stronger effect = lower value 0.978 | S. cerevisiae deletion strains, locus YKL160W, strain elf1, stronger effect = lower value 1.02 | S. cerevisiae deletion strains, locus YKL190W, strain CNB1, stronger effect = lower value 0.992 | S. cerevisiae deletion strains, locus YKR001C, strain vps1, stronger effect = lower value 0.961 | S. cerevisiae deletion strains, locus YKR026C, strain gcn3, stronger effect = lower value 0.994 | S. cerevisiae deletion strains, locus YLL001W, strain dnm1, stronger effect = lower value 1.01 | S. cerevisiae deletion strains, locus YLL026W, stronger effect = lower value 1.02 | S. cerevisiae deletion strains, locus YLL041C, strain sdh2, stronger effect = lower value 1.02 | S. cerevisiae deletion strains, locus YLR027C, strain aat2, stronger effect = lower value 1.01 | S. cerevisiae deletion strains, locus YLR039C, strain RIC1, stronger effect = lower value 0.94 | S. cerevisiae deletion strains, locus YLR058C, strain SHM2, stronger effect = lower value 0.975 | S. cerevisiae deletion strains, locus YLR102C, strain apc9, stronger effect = lower value 1 | S. cerevisiae deletion strains, locus YLR113W, strain HOG1, stronger effect = lower value 0.986 | S. cerevisiae deletion strains, locus YLR221C, strain rsa3, stronger effect = lower value 0.996 | S. cerevisiae deletion strains, locus YLR258W, strain gsy2, stronger effect = lower value 1 | S. cerevisiae deletion strains, locus YLR262C, strain YPT6 (second series), stronger effect = lower value 1.01 | S. cerevisiae deletion strains, locus YLR262C, strain YPT6, stronger effect = lower value 0.967 | S. cerevisiae deletion strains, locus YLR268W, strain sec22, stronger effect = lower value 0.905 | S. cerevisiae deletion strains, locus YLR320W, strain mms22, stronger effect = lower value 1.01 | S. cerevisiae deletion strains, locus YLR330W, strain CHS5, stronger effect = lower value 0.969 | S. cerevisiae deletion strains, locus YLR342W, strain FKS1 (second series), stronger effect = lower value 0.979 | S. cerevisiae deletion strains, locus YLR342W, strain FKS1, stronger effect = lower value 1.01 | S. cerevisiae deletion strains, locus YLR357W, strain rsc2, stronger effect = lower value 1.01 | S. cerevisiae deletion strains, locus YLR370C, strain arc18, stronger effect = lower value 1.02 | S. cerevisiae deletion strains, locus YLR371W, strain rom2, stronger effect = lower value 0.991 | S. cerevisiae deletion strains, locus YLR384C, strain iki3, stronger effect = lower value 1.03 | S. cerevisiae deletion strains, locus YLR418C, strain cdc73, stronger effect = lower value 0.972 | S. cerevisiae deletion strains, locus YML016C, strain PPZ1, stronger effect = lower value 0.979 | S. cerevisiae deletion strains, locus YML032C, strain rad52, stronger effect = lower value 0.959 | S. cerevisiae deletion strains, locus YML120C, strain ndi1, stronger effect = lower value 1.01 | S. cerevisiae deletion strains, locus YML124C, strain tub3, stronger effect = lower value 0.991 | S. cerevisiae deletion strains, locus YMR058W, strain fet3, stronger effect = lower value 0.986 | S. cerevisiae deletion strains, locus YMR078C, strain ctf18, stronger effect = lower value 1 | S. cerevisiae deletion strains, locus YMR125W, strain sto1, stronger effect = lower value 0.998 | S. cerevisiae deletion strains, locus YMR129W, stronger effect = lower value 0.998 | S. cerevisiae deletion strains, locus YMR205C, strain PFK2, stronger effect = lower value 1.02 | S. cerevisiae deletion strains, locus YMR223W, strain ubp8, stronger effect = lower value 0.992 | S. cerevisiae deletion strains, locus YMR231W, strain pep5, stronger effect = lower value 1.01 | S. cerevisiae deletion strains, locus YMR263W, strain SAP30, stronger effect = lower value 0.976 | S. cerevisiae deletion strains, locus YMR307W, strain GAS1, stronger effect = lower value 1.02 | S. cerevisiae deletion strains, locus YNL067W, strain RPL9B, stronger effect = lower value 0.95 | S. cerevisiae deletion strains, locus YNL071W, strain lat1, stronger effect = lower value 1.03 | S. cerevisiae deletion strains, locus YNL128W, strain TEP1, stronger effect = lower value 0.976 | S. cerevisiae deletion strains, locus YNL153C, strain GIM3, stronger effect = lower value 0.925 | S. cerevisiae deletion strains, locus YNL183C, strain NPR1, stronger effect = lower value 0.922 | S. cerevisiae deletion strains, locus YNL209W, strain ssb2, stronger effect = lower value 1.01 | S. cerevisiae deletion strains, locus YNL233W, strain BNI4, stronger effect = lower value 0.965 | S. cerevisiae deletion strains, locus YNL248C, strain rpa49, stronger effect = lower value 1.06 | S. cerevisiae deletion strains, locus YNL250W, strain rad50, stronger effect = lower value 0.987 | S. cerevisiae deletion strains, locus YNL271C, strain bni1, stronger effect = lower value 0.954 | S. cerevisiae deletion strains, locus YNL298W, strain CLA4, stronger effect = lower value 0.981 | S. cerevisiae deletion strains, locus YNL307C, strain MCK1, stronger effect = lower value 1 | S. cerevisiae deletion strains, locus YNL322C, strain KRE1 (second series), stronger effect = lower value 1.01 | S. cerevisiae deletion strains, locus YNL322C, strain KRE1, stronger effect = lower value 0.991 | S. cerevisiae deletion strains, locus YNR049C, strain mso1, stronger effect = lower value 1.04 | S. cerevisiae deletion strains, locus YNR052C, strain pop2, stronger effect = lower value 0.982 | S. cerevisiae deletion strains, locus YOL006C, strain TOP1, stronger effect = lower value 0.891 | S. cerevisiae deletion strains, locus YOL012C, strain htz1 0.75 | S. cerevisiae deletion strains, locus YOL147C, strain pex11, stronger effect = lower value 0.995 | S. cerevisiae deletion strains, locus YOR001W, strain rrp6, stronger effect = lower value 1.04 | S. cerevisiae deletion strains, locus YOR061W, strain CKA2, stronger effect = lower value 0.979 | S. cerevisiae deletion strains, locus YOR069W, strain VPS5, stronger effect = lower value 1 | S. cerevisiae deletion strains, locus YOR070C, strain gyp1, stronger effect = lower value 1 | S. cerevisiae deletion strains, locus YOR080W, strain dia2, stronger effect = lower value 1.02 | S. cerevisiae deletion strains, locus YOR083W, strain WHI5, stronger effect = lower value 1.01 | S. cerevisiae deletion strains, locus YOR106W, strain vam3, stronger effect = lower value 1.01 | S. cerevisiae deletion strains, locus YOR136W, strain idh2, stronger effect = lower value 1 | S. cerevisiae deletion strains, locus YOR144C, strain elg1, stronger effect = lower value 1 | S. cerevisiae deletion strains, locus YOR184W, strain ser1, stronger effect = lower value 0.98 | S. cerevisiae deletion strains, locus YOR231W, strain MKK1, stronger effect = lower value 0.964 | S. cerevisiae deletion strains, locus YOR265W, strain rbl2, stronger effect = lower value 1.01 | S. cerevisiae deletion strains, locus YOR270C, strain vph1, stronger effect = lower value 1 | S. cerevisiae deletion strains, locus YOR290C, strain snf2, stronger effect = lower value 0.998 | S. cerevisiae deletion strains, locus YOR316C, strain cot1, stronger effect = lower value 0.988 | S. cerevisiae deletion strains, locus YPL051W, strain arl3, stronger effect = lower value 1 | S. cerevisiae deletion strains, locus YPL055C, strain LGE1, stronger effect = lower value 0.951 | S. cerevisiae deletion strains, locus YPL078C, strain atp4, stronger effect = lower value 1.03 | S. cerevisiae deletion strains, locus YPL106C, strain sse1, stronger effect = lower value 0.995 | S. cerevisiae deletion strains, locus YPL240C, strain hsp82, stronger effect = lower value 1.01 | S. cerevisiae deletion strains, locus YPL241C, strain CIN2, stronger effect = lower value 0.998 | S. cerevisiae deletion strains, locus YPL256C, strain CLN2, stronger effect = lower value 0.964 | S. cerevisiae deletion strains, locus YPR119W, strain clb2, stronger effect = lower value 0.994 | S. cerevisiae deletion strains, locus YPR141C, strain kar3, stronger effect = lower value 0.981 | S. cerevisiae deletion strains, locus YPR163C, strain tif3, stronger effect = lower value 0.992 | S. cerevisiae deletion strains, locus YPR167C, strain met16, stronger effect = lower value 0.983 | S. cerevisiae deletion strains, strain wtn01, stronger effect = lower value 0.932 | S. cerevisiae strains, strain wild type, stronger effect = lower value 0.969
